Only some compounds are listed: those with a hit (about 14% of all), similar ones and a draw of the others.
A350 autofl – compounds fluorescent in Alexa 350 spectral region; hit rate 11% among 59,000; max dye-equivalent concentration, M; Compound autofluorescence, 340/450 nm, Alexa 350 dye-equivalents; stronger effect = higher value; AID 590; in the data active = max dye-equivalent concentration above about 10 nM; inconclusive = mostly about 1.1 nM to 9.6 nM
4MU fluor – compounds fluorescent in 4-MU spectral region | hit rate 11% among 59,000 | max dye-equivalent concentration, M | compound autofluorescence, 340/450 nm, 4-MU equivalents; stronger effect = higher value; in the data active = max dye-equivalent concentration above about 10 nM; inconclusive = mostly about 1.1 nM to 9.6 nM
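Compounds in 100 mM Tris, pH 8.0, sat 15 min at room temperature before fluorescence was read at 340 nm excitation/450 nm emission; a per-plate six-point 4-MU standard curve converted signals to dye-equivalent concentration at each compound concentration.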
HADH2 inhib – blocks human hydroxyacyl-CoA dehydrogenase type II; recombinant HADH2, NADH fluorescence, beta-hydroxybutyryl-CoA; AID 886; Potency, µM (series often up to 57.1 µM), actives largely listed as inhibitors; Q99714; hit rate 3.4% among 73,000; also: nearly all actives have a fitted effect of over 60% in size
Target sequence (Q99714 whole entry, looked up, one chain of several): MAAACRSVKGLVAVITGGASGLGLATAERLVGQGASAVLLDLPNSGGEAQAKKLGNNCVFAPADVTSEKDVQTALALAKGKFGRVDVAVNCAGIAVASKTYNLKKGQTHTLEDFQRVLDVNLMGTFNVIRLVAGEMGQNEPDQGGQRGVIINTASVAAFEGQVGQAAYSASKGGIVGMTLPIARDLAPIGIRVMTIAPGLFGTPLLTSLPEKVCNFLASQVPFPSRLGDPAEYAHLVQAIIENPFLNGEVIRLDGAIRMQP
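E. coli-expressed His-tagged HADH2 tested at 20 nM in alkaline Tris buffer (pH 9.0); oxidation of 90 uM beta-hydroxybutyryl-CoA with 1 mM NAD+ tracked fluorimetrically for 4 min.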
HSD17B inh – blocks hydroxysteroid 17-beta dehydrogenase activity; AID 893; Potency, µM (series often up to 57.1 µM), usual class: inhibitors; Q99714; recombinant HSD17B10, NADH fluorescence kinetic; hit rate 7.6% among 75,000;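 also: the protocol describes HADH2 (HSD17B10) and not the HSD17B4 of the title; nearly all actives have a fitted effect of over 70% in size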
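Activity followed as NADH fluorescence increase (ex 360, em 450 nm) every 30 seconds for 4 min, using final 90 uM beta-hydroxybutyryl CoA and 1 mM NAD+. Recombinant His-tagged enzyme, 20 nM, pH 9.0 Tris buffer, 15 min compound preincubation.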
CRE-bla Fsk – CRE-bla signaling modulation under forskolin stimulation; CHO CRE-bla reporter (cAMP response element driving beta-lactamase), forskolin EC10, beta-lactamase ratio; Potency, µM (titrated, usually from 38.2 µM), most hits filed as activators; hit rate 2.5% among 71,000; active = well fitted activation curve with a large enough effect in the signal ratio, with a control signal flat, not every such curve was filed as active; inconclusive = small, poorly fitted or top-dose-only effect, or effect the other way, or a change in a side signal; the % refers to the signal ratio
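Using CellSensor CRE-bla CHO cells in Opti-MEM with 0.5% dialyzed FBS, compounds were titrated with EC10 NKH 477 for 3 h at 37 °C. CCF4 ratio (460/530 nm) gave %Activity; AC50 derived.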
AID923 – qHTS Assay for Allosteric/Competitive Inhibitors of Caspase-1: Spectroscopic Profiling in AFC Spectral Region. hit rate 1.1% among 75,000. compound fluorescence, AFC spectral region (405/520 nm). Potency, µM (top dose mostly 57.5 µM), most hits filed as activators
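Baseline compound fluorescence (AFC region, 405 nm ex/520 nm em) taken from the intercept of kinetic reads with 50 nM caspase-1 and 5 uM Ac-WEHD-AFC; normalized to an on-plate AFC standard curve; compounds titrated up to 57 uM.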
Of the large screens only hits and unclear results are named; the others gave an inactive call. Unless noted, calls follow the shape of the dose curve; as a rule, active = well fitted curve in the direction sought with a large enough effect; inconclusive = small, poorly fitted or top-dose-only effect, or another doubt; inactive = no such curve, though single readings can be large; an effect the other way counts as inactive or inconclusive.

Nc1nc2c(c(=O)[nH]1)N(C=O)[C@H](CNc1ccc(C(=O)N[C@@H](CCC(=O)O)C(=O)O)cc1)CN2	none
CCN(C(=O)c1c(-c2ccccc2)noc1C)c1ccccc1	A350 autofl 2.1e-08M, 4MU fluor 2.2e-08M, CRE-bla Fsk inconclusive
CCOC(=O)Cc1c(C)c2c(C)nn(-c3ccccc3)c2oc1=O	A350 autofl inconclusive, 4MU fluor inconclusive, HSD17B inh 25µM
CN(C)C(=O)c1ccc(-c2nc(N3CCOCC3)c3ccccc3n2)cc1	A350 autofl 3.67e-08M, 4MU fluor 3.3e-08M, HSD17B inh inconclusive, CRE-bla Fsk 10µM
O=C1C2=C(Nc3cc([N+](=O)[O-])ccc3N2)O[C@@H]1c1ccc([C@H]2OC3=C(Nc4ccc([N+](=O)[O-])cc4N3)C2=O)cc1	HADH2 inhib 3.2µM
C[C@@H]1CCCC(CC(=O)O)(CC(=O)O)C1	none
Cc1ccc(CNc2ncc(-c3ccc4c(c3)OCO4)n2C)cc1	HADH2 inhib inconclusive, HSD17B inh inconclusive, CRE-bla Fsk inconclusive
COCCCNC(CC(=O)Nc1ccc(OC)cc1OC)C(=O)O (stereo unspecified)	A350 autofl 2.89e-08M, 4MU fluor 2.83e-08M, CRE-bla Fsk inconclusive
O=C1CCCC=C1[C@H](O)c1ccc([N+](=O)[O-])cc1	none (no result: A350 autofl, 4MU fluor, CRE-bla Fsk)
Cc1nnc2sc(-c3cccc(NC(=O)c4ccc(-c5cccc(Cl)c5)o4)c3)nn12	A350 autofl 1.66e-08M, 4MU fluor 1.98e-08M, HADH2 inhib 7.94µM, HSD17B inh 31.6µM
Cc1onc(-c2ccccc2)c1C(N)=O	none
c1ccc(-c2csc3ncnc(NCCN4CCOCC4)c23)cc1	CRE-bla Fsk inconclusive
O=C(O)CCCSc1ccccc1	A350 autofl 1.24e-08M, 4MU fluor 1.11e-08M
COc1ccc(Cc2nn3c(-c4cc(OC)c(OC)c(OC)c4)nnc3s2)cc1	HADH2 inhib 7.9µM, CRE-bla Fsk 5µM
Cc1ccc(-c2nnc(N3CCN(C(=O)CN4C(=O)c5ccccc5C4=O)CC3)c3ccccc23)cc1	A350 autofl 8e-08M, 4MU fluor 7.5e-08M, HSD17B inh 20µM
CCn1c(=O)c2cc(C(=O)NCCN3CCOCC3)sc2c2ccccc21	HSD17B inh 31.6µM, CRE-bla Fsk inconclusive (no result: A350 autofl, 4MU fluor)
CCC(C)C(=O)OC1CC(O)C=C2C=CC(C)C(CCC(O)CC(O)CC(=O)O)C21 (stereo unspecified)	none (no result: A350 autofl, 4MU fluor, HADH2 inhib, CRE-bla Fsk)
N#Cc1nc(COc2ccc(Cl)cc2)oc1NCc1ccc2c(c1)OCO2	none
COC(=O)[C@@H](NC(=O)c1cc(-c2ccccc2)nc2ccccc12)c1ccccc1	none (no result: HSD17B inh, AID923)
CC1CC1C(=O)OCc1cc(=O)n2cc(Br)ccc2n1 (stereo unspecified)	A350 autofl 1.3e-08M, 4MU fluor 1.1e-08M, CRE-bla Fsk inconclusive
OC1CCN(c2c3c(nc4cc(-c5cccc(F)c5)nn24)CCCC3)CC1	A350 autofl 5.6e-08M, 4MU fluor 5.4e-08M, HADH2 inhib inconclusive, CRE-bla Fsk 3.2µM
CN1CCc2nc(SCCOc3ccccc3)c(C#N)cc2C1	A350 autofl 1.26e-08M, 4MU fluor 1.38e-08M, HSD17B inh 10µM, CRE-bla Fsk inconclusive
NS(=O)(=O)c1ccc(-c2ccc(C=NC3CCS(=O)(=O)C3)o2)cc1 (stereo unspecified)	A350 autofl 2.73e-08M, 4MU fluor 2.13e-08M (no result: HADH2 inhib, HSD17B inh, CRE-bla Fsk, AID923)
CCOC(=O)C1CCCN(c2nc(C)nc3c2oc2ccccc23)C1 (stereo unspecified)	none
c1ccc2oc(C3=NCCN3)cc2c1	HSD17B inh 31.6µM (no result: A350 autofl, 4MU fluor)
Cc1cc(C(=O)O)c(CCCN)s1	none
COc1cc(-c2nnc3sc(Cc4ccccc4)nn23)cc(OC)c1OC	A350 autofl inconclusive, HADH2 inhib inconclusive, CRE-bla Fsk 10µM
COc1cc(OC)c(C2C(C#N)=C(N)Oc3cc(C)n(CCCN4CCOCC4)c(=O)c32)cc1OC (stereo unspecified)	A350 autofl inconclusive, 4MU fluor inconclusive
Cc1cc(C)nc(NC2=NCC(=O)N2CCc2c[nH]c3ccccc23)n1	A350 autofl 1.75e-08M, 4MU fluor 1.48e-08M, HSD17B inh inconclusive
CC(C)N1C(=O)C2C(C(=O)NC3CCCCC3)C3C=CC2(O3)C1C(=O)NC1CCCCC1 (stereo unspecified)	A350 autofl 1.7e-08M, 4MU fluor 1.5e-08M
COc1ccc(-c2nc(N)n[nH]2)cc1OC	HSD17B inh inconclusive
COc1ccc(N(CC(O)Cn2nnc3ccccc32)S(=O)(=O)c2ccc(C)cc2)cc1 (stereo unspecified)	none
COc1cccc(-n2c(SCC(=O)Nc3cc(C)on3)nc3ccccc3c2=O)c1	A350 autofl 7.72e-07M, 4MU fluor 6.52e-07M, CRE-bla Fsk inconclusive
CC(C)(CO)[C@H](O)C(=O)NCCCO	A350 autofl 1.2e-07M, 4MU fluor 1.4e-07M
COc1ccc(C)cc1-n1nnnc1SCc1csc(C)n1	none
N#Cc1nc(Cc2ccccc2)oc1NCCN1CCOCC1	none
Fc1cccc(-c2cc3nc4c(c(N5CCC6(CC5)OCCO6)n3n2)CCCC4)c1	A350 autofl 8.3e-08M, 4MU fluor 9.5e-08M, HADH2 inhib inconclusive, HSD17B inh inconclusive
N#Cc1nc(Cc2ccccc2)oc1NCc1ccccc1Cl	CRE-bla Fsk inconclusive
Cc1nc2ccccc2c2nc3ccccc3n12	HADH2 inhib inconclusive, HSD17B inh 32µM, CRE-bla Fsk inconclusive (no result: A350 autofl, 4MU fluor)
COc1ccc(C)cc1-n1nnnc1SCc1cc(=O)n2cc(C)ccc2n1	A350 autofl 2.99e-08M, 4MU fluor 1.72e-08M, HSD17B inh inconclusive
COc1ccc(C2=NOC(C(=O)Nc3cc(C)nn3-c3ccccc3)C2)cc1OC (stereo unspecified)	CRE-bla Fsk 2.51µM (no result: A350 autofl, 4MU fluor)
COCCCNC(=O)C1C2C=CC3(CN(Cc4ccc(C)cc4)C(=O)C13)O2 (stereo unspecified)	A350 autofl 1.1e-07M, 4MU fluor 1.2e-07M
COc1ccccc1-c1coc2c(CN3CCN(C)CC3)c(O)ccc2c1=O	HSD17B inh 31.6µM (no result: A350 autofl, 4MU fluor)
COc1ccc(C2=NOC(C(=O)NCc3ccc(F)cc3)C2)cc1OC (stereo unspecified)	A350 autofl inconclusive, CRE-bla Fsk 12.6µM
